A selection: hits, their analogues and other compounds. The true share with any hit is near 3.5%.
TEAD-YAP block: TEAD-YAP interaction inhibition. 1.4% of 640,000 active. inhibition, % at 9.12 µM. AID 1259422. HEK-TIYL cells, TEAD-Gal4/YAP UAS-luciferase luminescence; in the data active = inhibition above about 32%;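 also: 0% = median of test compound wells and 100% = reference inhibitor wells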
GPR151 activ: activators of human GPR151; AID 1508602; Q8TDV0; activation, % at 11.2 µM; PathHunter beta-arrestin GPR151 cells, luminescence; 1% of 650,000 active; in the data active = activation above about 4.9%;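 also: 0% = median of compound wells and 100% = cells with positive control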
FBW7 activator: activators of human E3 ligase FBW7; Q969H0; AlphaScreen FBW7–phospho-cyclin E peptide binding, activator screen; normalized activity (activation), % at 26.1 µM; 0.13% of 650,000 active; AID 1259310; in the data active = normalized activity above about 1.9%;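 also: purified mutant Fbw7 with reduced substrate affinity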
MITF primary: blocks human microphthalmia-associated transcription factor; inhibition, % at 2.6 µM; AlphaScreen MITF homodimerization, bead proximity signal; 0.91% of 650,000 active; in the data active = inhibition above about 50%;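 also: 0% = vehicle wells with protein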
GPR151 confirm: confirmation of human GPR151 activators; activation, % at 11.2 µM; GPR151 PathHunter beta-arrestin cells, luminescence, 90 min; % of EA-reagent control over plate median; shares compounds with GPR151 activ; 6,700 tested, under 10 active;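 active = mean percent activation across replicates above the confirmation screen cutoff of 4.91%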
GPR119 ag: counter-screen for GPR151 activators: effect on human GPR119; shares compounds with GPR151 activ; AID 1508611; 0.3% of 6,700 active; GPR119 PathHunter beta-arrestin cells, luminescence, 90 min; 0 = compound-well median, 100 = enzyme-acceptor control; activation, % at 11.2 µM;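 active = mean percent activation in the counterscreen above 29.09%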;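 also: counterscreen on off-target GPR119 to flag nonselective hits from the GPR151 activator screen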
Active calls of the source: *; nt = no result shown; ! = a repeat was not active.

SMILES	TEAD-YAP block	GPR151 activ	FBW7 activator	MITF primary	GPR151 confirm	GPR119 ag
O=C(NCc1cccc(Cl)c1)NCc1noc2ccccc12	-21	6.5*	0	-12	0	2
Fc1cccc(F)c1CNc1ccc(Br)cn1	-27	0	0	20	nt	nt
Cc1ccccc1C(=O)n1cnc2cc([N+](=O)[O-])ccc21	7	7.1*	0	-259	1	-1
CCOC(=O)C1=[N+]([O-])OC(C(=O)OCC)C1CC(C)=O (configuration not stated)	-4	-1	0	48	nt	nt
COc1ccc(CN2CCC(CO)(Cc3ccccc3)CC2)cc1Cn1cccn1	6	9.4*	0	6	-1	-6
CN(CCOC(=O)c1cccc([N+](=O)[O-])c1)C(C)(C)C	0	3	0	-3	nt	nt
c1ccc(Nc2nc(Nc3ccc(-n4ccnc4)cc3)nc3c2ncn3-c2ccccc2)cc1	20	3	0	8	nt	nt
CCC(=O)Nc1sc2c(c1C(=O)Nc1ccccc1C)CCCCC2	-6	0	0	8	nt	nt
COc1ccc2c(CNC3CCCC(C)C3C)c(C(=O)O)n(Cc3ccc(C)cc3)c2c1 (configuration not stated)	11	4.9*	0	10	0	0
CCc1nnc2n1N(C(C)=O)C(c1ccc(Cl)c(Cl)c1)=C(C(C)=O)S2	17	7.1*	0	11	1	2
Cc1cc(CC(=N)N)c(C)cc1CC(=N)N	-5	5.4*	0	6	-1	-12
COc1ccc(CNc2c(C)c(C)nc3ncnn23)cc1	26	1	0	12	nt	nt
COc1cc(C2/C(=C(\O)c3ccccc3)C(=O)C(=O)N2CC(OC)OC)ccc1O (configuration not stated)	0	1	0	-7	nt	nt
CC(C)n1c(Nc2ccccc2)nc2c(NCCc3ccc(O)cc3)ncnc21	30	6.1*	0	-1	-1	-11
CC(C)c1ccc(NC(=O)CN(c2ccc(Cl)cc2)S(C)(=O)=O)cc1	-67	6.2*	0	-18	1	14
O=C(CCN1C(=O)C2C3C=CC(C3)C2C1=O)N1CCN(c2ccccc2Cl)CC1 (configuration not stated)	-15	1	0	0	nt	nt
COc1ccc(-n2nnc3c(N4CCN(C(=O)Cc5ccc(Cl)cc5)CC4)ncnc32)cc1	0	5.5*	0	1	0	-3
CC1=C(C(=O)NC2CCCCC2)C2(CCCCC2)OC1=O	-6	6.2*	0	3	0	-9
N#C/C(=C/c1ccccc1[N+](=O)[O-])c1ccc(C#N)cc1	16	0	0	15	nt	nt
O=C(CSc1nc2ccccc2s1)NCc1ccco1	-4	6.1*	0	2	0	5
CC(c1ccccc1)c1ccc(O)c(O)c1 (configuration not stated)	-5	-2	0	-6	nt	nt
COc1ccc(/C=C2/c3ccccc3-c3cc4c(C)cc(C)nc4cc32)cc1OC	-9	5.8*	0	4	1	1
O=C(COc1ccc(Cl)cc1Cl)OCc1ccco1	19	6.5*	0	-7	0	-1
CC(=O)N1CCc2cc(Br)cc(S(=O)(=O)N3CCC(O)(c4cccc(C(F)(F)F)c4)CC3)c21	2	4.9*	0	-2	-1	11
OCCCCNCc1c(F)cccc1Cl	4	-1	0	-9	nt	nt

Source: PubChem (The Scripps Research Institute Molecular Screening Center)
